# Screening results (PubChem)
# DRD3 agonist = D3 dopamine receptor (human) agonism; 0.58% of 410,000 active; D3R DiscoveRx beta-arrestin cells, luminescence, 90 min; P35462; max activation, %; AID 652048; in the data active = max activation above about 30%; note: 0% is about no effect
#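 Agonist-mode cell screen: cells plated at 1500/well and incubated overnight at 37 °C, then exposed to library compounds for 90 min at 37 °C. Detection reagent was added for 30–60 min at room temperature, and luminescence was read.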
# BRCA1 expr up = activators of BRCA1 expression. MCF7-BRCA1-FFLuc reporter, luminescence, 48 h; response scale: scaled: vehicle 0%, 10 µM genistein 100%. Potency, µM (doses to about 46.1 µM), inactives show at the top dose activation, most hits filed as activators. 1.1% of 380,000 active; note: potency is the fitted concentration of half-maximal effect; nearly all actives have a fitted effect of over 80% in size
#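 Cells: MCF7-BRCA1-FFLuc, 2000/well. Exposure: 48 h, 37 °C, 5% CO2. Read: luminescence, 15 min post-substrate. Controls: genistein 10 microM (maximal activation), DMSO (neutral).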
# PTHR1 ag = activates the human parathyroid hormone receptor PTHR1. 0.075% of 410,000 active. Q03431. HEK293 GP2 PTHR1 cells, GloSensor cAMP luminescence, 1 h. Potency, µM (titrated, usually from 115 µM), inactives show at the highest dose activation, most hits filed as activators; note: potency is the fitted concentration of half-maximal effect; nearly all actives have a fitted effect of over 55% in size
# Target sequence (Q03431 whole entry, looked up): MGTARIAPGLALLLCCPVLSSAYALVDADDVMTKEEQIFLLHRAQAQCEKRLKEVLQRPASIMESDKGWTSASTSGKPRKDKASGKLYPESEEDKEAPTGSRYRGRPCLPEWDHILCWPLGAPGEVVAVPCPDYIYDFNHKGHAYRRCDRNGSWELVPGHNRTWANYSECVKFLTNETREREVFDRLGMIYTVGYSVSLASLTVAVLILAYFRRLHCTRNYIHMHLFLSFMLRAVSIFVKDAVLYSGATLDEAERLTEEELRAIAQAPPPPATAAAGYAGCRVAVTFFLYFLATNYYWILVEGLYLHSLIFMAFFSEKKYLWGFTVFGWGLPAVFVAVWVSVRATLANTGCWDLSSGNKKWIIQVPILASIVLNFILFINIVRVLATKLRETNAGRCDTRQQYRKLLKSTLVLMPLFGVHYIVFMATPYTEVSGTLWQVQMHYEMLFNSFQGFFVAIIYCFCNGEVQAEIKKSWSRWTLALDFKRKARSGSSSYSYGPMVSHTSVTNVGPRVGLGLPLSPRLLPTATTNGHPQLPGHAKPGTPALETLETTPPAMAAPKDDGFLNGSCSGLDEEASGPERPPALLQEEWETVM
#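 HEK-293-derived GP2 cells expressing PTHR1 and a GloSensor cAMP reporter, 3,000/well, plated overnight, given luciferin plus IBMX (each 0.5 mM as added) for 1 h at 37 °C, then compound for 1 h at 37 °C. Luminescence was read after 15 min at room temperature.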
# DRD3 antagonist = antagonists of human D3 dopamine receptor. P35462. D3R cells, DiscoveRx beta-arrestin luminescence, antagonist mode; hits give low values. max response, negative = inhibition, %. 2.5% of 360,000 active. AID 652054; in the data active = max response below about -50%; inconclusive = no clear call, values can overlap the other calls; note: % is set by controls: 0 for no effect and ±100 for the full control effect
#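 Cells plated overnight at 1500 cells/well, then exposed to library compounds with dopamine controls for 90 minutes at 37 degrees C. DiscoveRx reagent added for 30–60 minutes at room temperature; luminescence read, quantitative HTS format.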
# B2AR arrestin = beta2AR (human) beta-arrestin recruitment activity; P07550; beta-arrestin recruitment to beta2AR, cell-based reporter; Potency, µM (doses to about 46.1 µM), without a hit: at the highest dose activation, actives largely listed as activators; 0.02% of 330,000 active; AID 492947;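 note: potency is the fitted concentration of half-maximal effect; 0% = DMSO controls and full agonism = EC100 isoproterenol or metaproterenol; nearly all actives have a fitted effect of over 65% in size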
# RGS4 inhibitor = human RGS4 inhibition; Potency, µM (doses to about 114 µM), for the others: top-dose activity change, negative = inhibition, hits mostly inhibitors; Transcreener GDP fluorescence polarization, RGS4-accelerated GTP hydrolysis; 0.039% of 390,000 active; AID 504845; P49798; note: potency is the fitted concentration of half-maximal effect; % is set by controls: 0 for no effect and ±100 for the full control effect; nearly all actives have a fitted effect of over 75% in size
#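 MLSMR compounds (23 nl, pin-transferred) preincubated 10 min at room temperature with a 500nM (2x) first reagent, then RGS4 at 900nM (2x) plus Transcreener GDP mix added; fluorescence polarization (620/688 nm) read before and after 90 min at 30 °C.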
# Active calls of the source: *; i = inactive; u = inconclusive; x = not tested or not shown; [ ] = remark or other dose. Sampled rows, rich in hits. Any-hit rate of the full collection: about 3.7%. Unless noted, calls come from the whole dose curve; as a rule, active = well fitted curve in the direction sought with a large enough effect; inconclusive = small, poorly fitted or top-dose-only effect, or another doubt; inactive = no such curve, though single readings can be large; an effect the other way counts as inactive or inconclusive.
SMILES,DRD3 agonist,BRCA1 expr up,PTHR1 ag,DRD3 antagonist,B2AR arrestin,RGS4 inhibitor
O=C(NCCCc1ccccc1)c1ccccc1,-1,10µM*,-4%,3,0%,-8%
CC(=O)c1ccc(NC(=O)COCc2cc(-c3ccc(F)cc3)on2)cc1,6,x,-36%,x,x,3%
Cc1ccc(C(=O)Cn2nnc(-c3ccccc3-n3cnnn3)n2)cc1,9,10%,i,11,0%,4%
COc1ccc(-c2sc(C(=O)c3ccc(Cl)cc3Cl)cc2CC(=O)O)cc1,3,-81%,i,38,-1%,-3%
O=C(Nc1nc(-c2cccs2)cs1)c1cccc(S(=O)(=O)N2CCCCC2)c1,-7,-42%,-27%,-69*,0%,-12%
O=C(Nc1ccc(N2CCCC2)c(Cl)c1)c1ccccc1F,-2,3.2µM*,-28%,5,x,x
Cc1ccc(-c2cccc(C(=O)NCc3ccccc3)n2)c2ccccc12,0,-26%,-47%,-59*,0%,-4%
O=C(NCc1ccco1)c1cc2c(s1)CCCCC2,-8,11µM*,-23%,-9,0%,-19%
O=C(O)c1ccccc1C(=O)Nc1ccc(-n2ccc(C(F)(F)F)n2)cc1,-2,-4%,i,1,0%,-2%
O=S(=O)(CCNCc1ccccc1)NC1CCCCC1,-41,14%,i,-50*,x,3%
Cc1noc2ncnc(N3CCCC(C(=O)Nc4cc(F)ccc4F)C3)c12 (stereo unspecified),8,x,i,x,x,-20%
COC(=O)C1Cc2c([nH]c3ccccc23)C2(CCN(Cc3ccccc3)CC2)N1 (stereo unspecified),-23,-22%,u,-93*,5%,21%
O=C(NCc1cccc(Cl)c1)c1ccc(CS(=O)Cc2ccc(Cl)cc2)o1 (stereo unspecified),-6,5%,-18%,-3,0%,-15%
O=C(Nc1ccccc1)c1nc[nH]c1C(=O)NCc1ccccc1,5,-15%,-41%,4,0%,-19%
COc1ccccc1-n1ccnc(SCC(=O)NCCc2ccccc2)c1=O,-11,-20%,-1%,-7,0%,u
COCCCNC(=O)C[C@@H]1C[C@@]2(C(=O)OC)CC(C)(C)CC=C2N(CCc2ccc(OC)c(OC)c2)C1=O,-21,x,-20%,-70*,x,x
Cn1cccc1C(=O)OCC(=O)Nc1ccc2c(c1)OCCO2,0,2µM*,-42%,-11,-1%,-7%
O=C(Cc1cccs1)Nc1ccc(F)c(F)c1,-1,31%,-20%,-9,0%,19%
CCCNC(=O)C1(C)CCCN(Cc2ccsc2)C1 (stereo unspecified),-10,-1%,i,0,x,x
CCC(=O)N/C(N)=N/c1nc2ccccc2o1,4,2µM*,-26%,14,0%,-21%
COc1ccc(OC)c(NC(=O)NCCN2CCN(c3ccccc3)CC2)c1,5,2%,-19%,-67*,0%,-15%
Cc1ccc2c(c1)N(CCC(=O)NCc1cccnc1)C(=O)CO2,-5,4%,-35%,8,4%,9%
Cc1nn(-c2ccccc2)c2c1N(CC(=O)N1CCN(c3cccc(Cl)c3)CC1)C(=O)CS2,1,14%,-22%,x,x,-9%
COC1CCCN(Cc2cn(C)nc2-c2ccc(Oc3ccccc3)cc2)C1 (stereo unspecified),-3,-6%,-17%,-52*,-1%,5%
CNc1cncc(-c2cccc(OC)c2F)n1,8,11µM*,i,5,x,x
SMILES,DRD3 agonist,BRCA1 expr up,PTHR1 ag,DRD3 antagonist,B2AR arrestin,RGS4 inhibitor
CC(C)(C)C(=O)C(Cc1ccccc1)n1cncn1 (stereo unspecified),3,11%,22%[57.5 µM],-55*,0%,-29%
O=C(Cc1ccc(Cl)c(Cl)c1)N1CCOCC1,0,23%,i,-8,-1%,7%
COc1ccc(C(=O)CSc2n[nH]c(-c3ccco3)n2)cc1,4,13%,17%,-59*,1%,6%
C[C@H](CO)N1C[C@H](C)[C@@H](CN(C)C(=O)CN2CCOCC2)Oc2cc(Br)ccc2S1(=O)=O,2,16%,i,6,x,x
CCN(CC)S(=O)(=O)c1cccc(C(=O)NCCc2ccccc2)c1,-9,6.3µM*,i,-18,x,-9%
C=CC(=O)N1C/C(=C/c2ccccc2)C(=O)/C(=C\c2ccccc2)C1,-19,-97%,-47%,-62*,x,u
O=C(CO)[C@@H](O)[C@H](O)[C@@H](O)CO,-16,x,x,x,x,x
CCC(=O)n1nc(-c2ccc(Cl)cc2)nc1SC,2,10µM*,-25%,18,0%,10%
Cc1ccc(OCC(=O)Nc2cc3nn(-c4ccccc4)nc3cc2C)cc1,6,x,-3%,x,x,-10%
COc1ccc(C(C(=O)Nc2ccc3c(c2)OCCO3)n2c(=O)c(-c3ccco3)nc3ccccc32)cc1 (stereo unspecified),-5,x,-23%,-10,x,x
Cc1ccc(O)c(C(=O)c2cc(C#N)c3nc4ccccc4n3c2)c1,10,-22%,-14%,10,0%,-5%
CCN=C1NN=C(c2ccc(C)cc2)CS1,-3,2.2µM*,-7%[57.5 µM],-9,0%,-26%
Cc1ccc(SCc2ccc(C(=O)N3CCCC3)cc2)cc1,3,11µM*,-36%,9,0%,7%
COC(=O)c1cc(S(=O)(=O)Nc2cccc(-c3ccno3)c2)c[nH]1,3,-31%,-10%,0,x,x
O=C(CN1CCC(C(=O)c2ccc(F)cc2)CC1)NCc1ccccc1F,-25,-19%,i,-79*,0%,-14%
O=C(CN1C(=O)CCn2nc(-c3ccccc3)cc21)NCc1ccc(Cl)cc1,-3,x,-25%,x,x,14%
